# Source: PubChem
# A selection: hits, their analogues and other compounds. The true share with any hit is near 4.1%.
# DAX1 inh-1: inhibits human nuclear receptor DAX1; actives 0.99% (n = 340,000); HEK293 Gal4-DAX1 luciferase reporter, luminescence; inhibition, % at 6.75 µM;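 active means inhibition above the mean over all tested compounds plus 3 SD, cut at about 4.2% in these data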;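 further: 0% = DAX1-transfected cells with DMSO and 100% = empty-vector control cells with DMSO; inhibition shows as a rise in luminescence from relieved DAX1 repression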
# Target sequence (P51843 207-470 limits assumed): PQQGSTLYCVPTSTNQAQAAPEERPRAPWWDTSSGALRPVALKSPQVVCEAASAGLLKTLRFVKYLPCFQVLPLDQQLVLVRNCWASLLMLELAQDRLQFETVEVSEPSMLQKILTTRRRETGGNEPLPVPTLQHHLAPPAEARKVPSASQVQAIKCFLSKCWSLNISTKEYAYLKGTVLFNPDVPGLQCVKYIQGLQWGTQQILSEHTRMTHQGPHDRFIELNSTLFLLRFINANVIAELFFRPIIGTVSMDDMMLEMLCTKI
# hgDAF-12 ag: agonists of H. glycines DAF-12 nuclear receptor; activation, % at 6.8 µM; HEK293 GAL4-hgDAF12 UAS-luciferase reporter, agonist luminescence; normalized to butyrate control; actives 1.8% (n = 370,000);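 active means activation above a cutoff set at the mean of all screened compounds plus 3 SD, cut at about 10% in these data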;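 further: 0% = DMSO wells and 100% = sodium butyrate wells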
# hcDAF-12 act: activates DAF-12 receptor from parasite H. contortus; HEK293 hcDAF-12 lit1-tk-luc reporter, luminescence; 0% DMSO, 100% Δ7-dafachronic acid; activation, % at 6.8 µM; actives 1.4% (n = 370,000);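 active means activation above the mean of all tested compounds plus 3 SD, cut at about 5.5% in these data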;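 further: 100% = response to 3 µM Δ7-dafachronic acid high control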
# ssDAF-12 act: activators of S. stercoralis DAF-12 nuclear receptor. actives 1% (n = 370,000). AID 652126. HEK293 ssDAF-12/GRIP1 lit1-tk-luc reporter, luminescence; % of 3 µM dafachronic acid response. activation, % at 6.8 µM;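 active means activation above the mean over all tested compounds plus 3 SD, cut at about 0.9% in these data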;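 further: 0% = DMSO-only wells and 100% = 3 µM delta7-dafachronic acid wells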
# DAX1 inh-2: inhibitors of DAX1 repression of SF-1 activated StAR promoter | actives 1.1% (n = 370,000) | inhibition, % at 6.8 µM | HEK293T StAR-luciferase reporter, SF-1/DAX-1 repression relief;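 active means inhibition above the mean over all tested compounds plus 3 SD, cut at about 3.6% in these data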;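 further: 0% = DAX-1 cells with DMSO and 100% = cells lacking DAX-1 with DMSO; higher inhibition means more luminescence from relief of DAX-1 repression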
# Starred values were filed as active, the others as inactive; . = no result shown.
SMILES,DAX1 inh-1,hgDAF-12 ag,hcDAF-12 act,ssDAF-12 act,DAX1 inh-2
O=C(Cc1ccc([N+](=O)[O-])cc1)NCC1CCCO1 (stereo not given),-1,-5,0,-2,0
Cc1cc(C)nc(NS(=O)(=O)c2ccc(Br)s2)c1,1,-2,0,-1,-1
O=c1sc(Nc2ccccc2)nc2ccsc12,2,9,6.2*,0,2
O=C(Nc1ccc2[nH]c(=O)[nH]c2c1)Nc1ccc(F)cc1F,0,-2,-2,-2,0
Cc1ccc(NC(=O)Cn2nnc(-c3ccccc3F)n2)cc1C,.,0,-3,-1,1
CCOc1ccc(N(CC(=O)Nc2c(C)n(C)n(-c3ccccc3)c2=O)S(=O)(=O)c2cc(OC)ccc2OC)cc1,.,2,-1,-1,0
N#CCCN(C(=O)CSc1n[nH]c(=O)[nH]c1=O)c1ccccc1,-1,1,-1,-1,-2
O=C(NCc1cccnc1)c1cc(-c2ccccc2)on1,2,12*,1,-1,1
O=C(Cc1ccc([N+](=O)[O-])cc1)Nc1nccs1,7.2*,0,-1,0,0
CC(C)(C)OC(=O)/C=C/[C@H](CCCCl)Sc1ccc(C(C)(C)C)cc1,.,0,-5,-2,-3
Cc1ccc(Cc2c(-c3ccc(C#N)cc3)nc3c(C)cc(Br)cn23)cc1,.,4,0,1.0*,0
O=C(Nc1ccccc1)C1CCCCC1,0,0,-1,-1,0
CC(=O)N1CCc2cc(S(=O)(=O)NC3CCN(C(=O)CCl)CC3)ccc21,.,-6,-1,-1,-3
O=C(NC(=S)Nc1cccc(NC(=S)NC(=O)c2ccccc2)c1)c1ccccc1,-2,4,5,0,-1
COc1ccc(NC(=O)NCCN2C(=O)C3C4C=CC(C4)C3C2=O)cc1 (stereo not given),6.0*,9,0,0,2
CCOC(=O)Nc1nnc(-c2ccccc2OC)s1,0,4,5.8*,0,0
O=C1CC(NNc2ccccc2)C(=O)N1c1ccccc1 (stereo not given),2,0,6.3*,0,1
CN(C)c1ccc(CN(C(=O)c2cc3ccccc3oc2=O)C2CCS(=O)(=O)C2)cc1 (stereo not given),1,7,2,0,5.2*
CC(OC(=O)c1n[nH]c2ccccc12)C(=O)Nc1ccccc1[N+](=O)[O-] (stereo not given),-1,4,3,1.0*,0
CCNC(=S)N1CCCC(c2nc3ccc(C)cc3[nH]2)C1 (stereo not given),-1,0,0,-1,-1
OC(CNCc1ccccc1)c1ccccc1 (stereo not given),4.5*,4,-1,-1,0
O=C(CCc1ccccc1-c1ccccc1CCNC(=O)c1ccc(F)c(F)c1)NCc1ccccc1,.,-2,-1,-1,0
CCN(CC)C(=O)c1ccc(/C=C/c2c[nH]c3ccccc23)[n+](C)c1,0,2,2,1.6*,1
CCOCCCNC(=S)N(CCCN(C)C)Cc1cc2cc3c(cc2[nH]c1=O)OCCO3,4.7*,1,-2,-1,1
NC(=O)/C(=C/c1ccc2c(c1)OCO2)NC(=O)c1ccco1,2,5,-1,-1,0
SMILES,DAX1 inh-1,hgDAF-12 ag,hcDAF-12 act,ssDAF-12 act,DAX1 inh-2
CC(OC(=O)CNC(=O)C1CCCCC1)C(=O)NCc1ccccc1 (stereo not given),1,-1,0,1.6*,0
Cn1c(=O)c2c(ncn2CC(=O)Nc2nc3ccc(F)cc3s2)n(C)c1=O,2,8,6.2*,0,1
COc1cccc(OC(C)CCN2CCC(C(O)(c3ccccc3)c3ccccc3)CC2)c1 (stereo not given),.,1,3,0.9*,-1
COc1cc(C2C(C(C)=O)=C(O)C(=O)N2CCc2c[nH]c3ccccc23)ccc1O (stereo not given),2,2,0,0,1
Cc1cccc(C(=O)OCC(=O)N2CCc3ccccc3C2)c1O,0,2,1,0,0
CC(C)C(=O)Nc1cc(S(=O)(=O)Nc2ccc(Cl)cc2)ccc1Cl,0,-4,-1,-1,-1
Cc1ccn2cc(-c3cccc(NC(=O)c4cccs4)c3)nc2c1,1,11*,-1,-1,0
Cc1cccc(Nc2nnc(SC/C(O)=C(\C#N)c3nc4ccccc4[nH]3)s2)c1C,1,2,5,1.0*,0
Cc1ccc(C(=O)c2ccc(C)cc2)cc1,0,5,1,-1,0
Cc1c(C(=O)N2CCN(c3ccccn3)CC2)oc2c(F)cccc12,-1,-2,-3,-1,0
O=C(COc1ccccc1[N+](=O)[O-])Nc1cccnc1,1,7,-1,-1,1
Cc1ccc(NC(=O)c2ccccc2F)c(NC(=O)c2ccccc2F)c1,7.6*,3,5,0,0
O=C(Cc1ccc(Cl)cc1)c1ccc(O)cc1,4.9*,6,1,-1,1
O=C1C=C(N2CCOCC2)C2(CCCCC2)O1,5.2*,4,0,0,-1
O=C1c2ccccc2C(=O)N1CN(C(=O)COc1ccc(Cl)cc1Cl)c1cccc(F)c1,0,2,5.9*,0,1
COc1cccc(/C=C/C(=O)OCC(=O)c2ccc(C)c(C)c2)c1OC,0,0,-1,-1,-1
Cc1ccc2cc(C#N)c(N3CCN(C(=O)c4cccs4)CC3)nc2c1,-1,0,6.5*,-1,0
CCCCNC(=O)C[C@H]1C[C@@]2(C(=O)OCC)CCCC3=C2N(CCC3)C1=O,.,-1,1,-1,0
Cc1c(C(=O)Nc2nccs2)oc2c(Cl)cccc12,2,7,5,1.3*,1
CCOC(=O)C(c1nc2ccccc2[nH]1)n1c(-c2ccccn2)nc2ccccc21 (stereo not given),.,8,6.5*,0,2
O=C(N/N=C/c1ccc(-c2ccccc2C(=O)O)o1)c1cccs1,1,12*,1,0,1
CCOC(=O)Cc1csc(NC(=O)c2cc3ccccc3o2)n1,-1,4,1,-2,1
CC(=O)Nc1nc2ccc(NC(=O)c3ccco3)cc2s1,0,4,1,-1,1
Cc1ccc2oc(C(=O)NCC(c3ccco3)N3CCCC3)c(C)c2c1 (stereo not given),0,3,4,0,0
